Screens from PubChem BioAssay.
Rows were chosen to be rich in hits. Some 4.1% of all compounds tested hit in one or more screens of this group.
tim23-1 inh: growth inhibitors of tim23-1 mutant yeast, primary screen, luminescence, uHTS; inhibition, % at 20 µM; S. cerevisiae tim23-1 growth, BacTiter-Glo luminescence, 24 h; 330,000 tested, 1.3% active;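 active means growth inhibition of the mutant yeast at or above 50%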;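 further: temperature-sensitive mutant grown at 25 °C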
PfHsp90 set2: growth inhibition of PfHsp90-expressing yeast, primary screen, antimalarial PfHsp90 inhibitor project, S. cerevisiae, BacTiter-Glo luminescence, single point, set 2 | inhibition, % at 9.4 µM | BacTiter-Glo ATP, 48 h; yeast lacking PDR1 and PDR3 efflux regulators | AID 504621, 2011 | 310,000 tested, 0.32% active;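 active means every replicate shows inhibition above about 80%, whatever the replicate mean, limit read from the data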
NALP1 inh: NALP1 inflammasome inhibitors in reconstituted yeast, colorimetric, S. cerevisiae, triplicate retest; 280,000 tested, 0.61% active; S. cerevisiae NALP1/ASC/caspase-1 growth, X-gal OD620, 72 h; inhibition, % at 10 µM; in the data active means inhibition mostly above about 24%, no sharp cut-off; inactive means mostly below about 32%
TIM10 inh: growth inhibitors of isogenic TIM10 control yeast, primary screen, counter-screen for tim10-1 yeast inhibitor project, luminescence, uHTS; S. cerevisiae TIM10 strain growth, BacTiter-Glo luminescence, 24 h; AID 463195, 2010; inhibition, % at 10 µM; 330,000 tested, 1.4% active;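 active means inhibition of 40% or more at the single tested concentration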;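 further: wild-type TIM10 isogenic control strain grown at permissive 25 °C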
NALP3 yeast inh: NALP3 inflammasome inhibitors in reconstituted yeast, primary screen, luminescence, uHTS | Yeast reconstituted NLRP3/ASC/caspase-1, beta-gal luminescence, 24 h | inhibition, % at 10 µM | 330,000 tested, 0.39% active;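 active means inhibition of 50% or more; inactive means inhibition below 50%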
tim10-1 inh: growth inhibitors of tim10-1 mutant yeast, primary screen, luminescence, uHTS. AID 463190, 2010. S. cerevisiae tim10-1 ts strain growth, BacTiter-Glo, 24 h. inhibition, % at 20 µM. 330,000 tested, 2.2% active;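 active means inhibition of at least 40%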;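 further: mutant grown at 25 °C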
NALP3 yeast conf: NALP3 inhibitors retested in yeast, confirmation, luminescence, single concentration; shares compounds with NALP3 yeast inh; yeast expressing human NALP3; inhibition, % at 10 µM; 1,300 tested, 81% active; in the data active means inhibition above about 48%
Casp1 ASC ctr: CASP1-PYCARD signaling inhibition in yeast, confirmatory test, counterassay for NLRP3 inhibitor program, one-dose | AID 488784, 2010 | 1,000 tested, 66% active | yeast expressing Caspase-1-ASC, luminescence counter screen | shares compounds with NALP3 yeast inh | inhibition, % at 10 µM
NALP3 retest: NALP3 inhibitors in yeast, repeat test, confirmation, luminescence, single concentration, retest; yeast expressing human NALP3, luminescence read-out; AID 488794, 2010; shares compounds with NALP3 yeast inh; inhibition, % at 10 µM; 1,000 tested, 53% active
Each line names hits and unclear results; the compound was inactive in the other large screens (follow-up assays come after a bar, where shown). Unless noted, no stated cut-off is given here; in the data, active means inhibition above about 50%; inactive means the rest.

Cc1ccc(S(=O)(=O)NCCC(c2ccccc2)c2ccco2)cc1 (stereo not drawn)	none
O=C1/C(=C\c2ccco2)SC(=S)N1c1ccc(O)cc1	NALP1 inh 76, NALP3 yeast inh 81 | NALP3 yeast conf 61 | Casp1 ASC ctr inactive | NALP3 retest inactive
O=C(CCCn1ncn2c(cc3occc32)c1=O)NCc1cccc(Cl)c1	none
Cc1ccc(N(CC(=O)NC2CCCC2)C(=O)CNC(=O)c2cccs2)cc1F	none
COC(=O)c1ccccc1Oc1ccc(NC(=O)c2ccco2)cc1	NALP3 yeast inh 51 | NALP3 yeast conf 68 | Casp1 ASC ctr inactive | NALP3 retest inactive
CCOC(=O)c1nc(C)nc(Sc2n[nH]c(-c3cc(Cl)cc(Cl)c3)n2)c1C	NALP3 yeast inh 51 (no result: NALP1 inh) | NALP3 yeast conf inactive
Cc1ccc(S(=O)(=O)c2ncccc2[N+](=O)[O-])cc1	NALP1 inh 36, NALP3 yeast inh 58 | NALP3 yeast conf 69 | Casp1 ASC ctr 68 | NALP3 retest 58
O=C(N/N=C/c1cc(Br)cs1)c1ccc2c(c1)OCCO2	none (no result: PfHsp90 set2)
CC1(C(=O)OCc2cc(=O)n3cc(Br)ccc3n2)CC1(Cl)Cl (stereo not drawn)	NALP3 yeast inh 64 | NALP3 yeast conf 72 | Casp1 ASC ctr 78 | NALP3 retest 64
CCc1sc(C(=O)Nc2nc(C)cs2)cc1C	NALP3 yeast inh 56 | NALP3 yeast conf 72 | Casp1 ASC ctr 66 | NALP3 retest 54
Fc1cccc(Nc2ncnc3c2cnn3-c2ccccc2)c1	NALP3 yeast inh 63 | NALP3 yeast conf 77
COc1ccccc1-c1oc2ccccc2c1C#CC(C)(C)O	NALP3 yeast inh 72 (no result: NALP1 inh) | NALP3 yeast conf 59 | Casp1 ASC ctr 71 | NALP3 retest 60
Cc1cc(Cl)c(S(=O)(=O)NC2CCCCC2)cc1OCC(=O)Nc1nncs1	NALP3 yeast inh 50 | NALP3 yeast conf 50 | Casp1 ASC ctr inactive | NALP3 retest inactive
O=C(Nc1nnc(-c2ccco2)s1)C1CCCCC1	NALP3 yeast inh 58 | NALP3 yeast conf inactive | Casp1 ASC ctr inactive | NALP3 retest inactive
CN(C(=O)CSc1nc(C2CC2)n(-c2ccccc2)n1)C1CCS(=O)(=O)C1 (stereo not drawn)	none (no result: PfHsp90 set2, NALP1 inh)
O=C(CC12CC3CC(CC(C3)C1)C2)Nc1c(F)cccc1F	none
Cc1cccc(N(C)c2ccc3cc(S(=O)(=O)N4CCCC4)ccc3n2)c1	NALP3 yeast inh 68 | NALP3 yeast conf 79 | Casp1 ASC ctr 75 | NALP3 retest 58
CCCCc1c(C)c(C#N)c2[nH]c3ccccc3n2c1=O	NALP3 yeast inh 58 | NALP3 yeast conf 78 | Casp1 ASC ctr inactive | NALP3 retest inactive
O=C1CC(NS(=O)(=O)c2cccs2)CN1c1ccccc1 (stereo not drawn)	none (no result: NALP1 inh)
CCC(=Nc1ccccc1O)C1=C(O)CC(c2ccccc2)CC1=O (stereo not drawn)	NALP3 yeast inh 62 | NALP3 yeast conf 74 | Casp1 ASC ctr 55 | NALP3 retest 56
Cc1cc(C)c2c(N)c(-c3nc4ccccc4[nH]3)sc2n1	NALP3 yeast inh 50 | NALP3 yeast conf 62 | Casp1 ASC ctr inactive | NALP3 retest inactive
CCOc1ccc(-c2nc(-c3ccncc3)no2)cc1OCC	none
CCOC(=O)c1c(S(=O)(=O)N2CCCCCC2)c(C)n(C)c1C	none
NC(=O)C1CCN(C(=O)NC2CC(=O)N(c3ccc4c(c3)OCCO4)C2)CC1 (stereo not drawn)	none (no result: NALP1 inh)
CN1CCN(c2ccc(NC(=O)c3cccc(OCc4ccccc4)c3)cc2)CC1	NALP1 inh 31, NALP3 yeast inh 50 | NALP3 yeast conf 55 | Casp1 ASC ctr inactive | NALP3 retest inactive
CC1CCC2(CC1)NC(=O)N(CC(=O)N1c3ccccc3CC1C)C2=O (stereo not drawn)	none (no result: NALP1 inh)
CCOC(=O)[C@H]1[C@H]2COc3ccc(Cl)cc3[C@@H]2N2C(=O)c3ccc(Cl)cc3NC(=O)[C@@]12C	none (no result: NALP1 inh)
CC1CC(C)(C)CC2(C1)NC(=O)N(CC(=O)Nc1ccc(N3CCCCC3)cc1)C2=O (stereo not drawn)	none
C[C@@H](N)C(=O)NC[C@H]1CC[C@H](C(=O)N[C@@H](Cc2ccccc2)C(=O)O)CC1	NALP3 yeast inh 62 | NALP3 yeast conf 76 | Casp1 ASC ctr 58 | NALP3 retest 63
O=C(C[n+]1ccccc1)N/N=C/c1ccccc1F	none
C[C@]12C=CC(=O)C=C1CCC1C2CC[C@@]2(C)C1CCC21OCCO1 (stereo partly drawn)	none (no result: NALP1 inh)
Cc1ccc2c(c1)N(C(=O)CCC(=O)NCCN1CCOCC1)CCO2	none
Cn1cccc1/C=C1\Cc2ccccc2C1=O	NALP3 yeast inh 54 | NALP3 yeast conf 69
CC1(C)[C@@H](O)CC[C@]2(C)C3C(O)C=C4[C@H]5C[C@@](C)(C(=O)O)CC[C@]5(C)CC[C@]4(C)[C@]3(C)CC[C@@H]12 (stereo partly drawn)	NALP3 yeast inh 60 (no result: PfHsp90 set2, NALP1 inh) | NALP3 yeast conf 70
COc1ccc(C(=O)NN/C(C)=C/C(=O)C(F)(F)C(F)(F)C(F)(F)F)cc1	NALP3 yeast inh 57 | NALP3 yeast conf 45 | Casp1 ASC ctr inactive | NALP3 retest inactive
Cc1ccc(C(=O)NCC(=O)OCn2nnc3ccccc3c2=O)cc1	none (no result: NALP1 inh)
O=c1cc(-c2ccccc2Cl)oc2ccc([N+](=O)[O-])c(O)c12	NALP3 yeast inh 57 | NALP3 yeast conf 72 | Casp1 ASC ctr inactive | NALP3 retest 57
CCCCCCCCC(=O)N1CCN(c2cc3c(cc2F)c(=O)c(C(=O)O)cn3CC)CC1	NALP3 yeast inh 57 | NALP3 yeast conf 52 | Casp1 ASC ctr inactive | NALP3 retest inactive
COc1cc(/C=C/C(=O)N2CCCN(C(=O)/C=C/c3cc(OC)c(OC)c(OC)c3)CC2)cc(OC)c1OC	none
C[C@]12C=C[C@H](O)CC1=CCC1C2CC[C@@]2(C)C1CCC21OCCO1 (stereo partly drawn)	NALP3 yeast inh 57 (no result: NALP1 inh) | NALP3 yeast conf 71
CCSC1=C(C#N)C(c2ccc(C)o2)CC(=O)N1 (stereo not drawn)	none
CCc1noc(C)c1C(=O)Nc1nc2c(C)cc(C)cc2s1	NALP3 yeast inh 72 (no result: NALP1 inh) | NALP3 yeast conf 77 | Casp1 ASC ctr 75 | NALP3 retest 61
Clc1ccc(OCc2nnnn2-c2ccccc2)cc1	none | NALP3 yeast conf inactive
Cc1cc2nc(N3C(=O)CNC3=S)sc2cc1C	NALP3 yeast inh 69 | NALP3 yeast conf 82
CCSc1nnc(NC(=O)C2CCCCC2)s1	NALP3 yeast inh 61 | NALP3 yeast conf 79 | Casp1 ASC ctr 67 | NALP3 retest 61
C/C(=N\OCC(=O)N/N=C/c1ccccc1)c1cccs1	none
